Assay [1] is described as follows: CCTE_Shafer_MEA_acute_per_network_burst_spike_number_mean: CCTE's Neural Acute Assay for Average Number of Spikes in a Network Burst, Shafer Lab (AID 2284019). The method in brief:
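Rat cortical cultures, DIV 13/15; spike threshold 8x rms noise, 300-5000 Hz band-pass, 12.5 kHz sampling; wells need >/= 10 active electrodes. Compound 0.03-40 uM, 40 min, 37 C; % change vs own baseline, DMSO negative control.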

Assay [2] can be described thus: CCTE_Shafer_MEA_acute_per_network_burst_spike_number_std: CCTE's Neural Acute Assay for Standard Deviation of Number of Spikes in a Network Burst, Shafer Lab (AID 2284020).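 Further: fitted for decrease in spike-number SD versus DMSO so actives lower it.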 The essentials: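 Rat cortical cultures, DIV 13/15, 37 C; 20-min stabilisation, 40-min baseline, compound 0.03-40 uM, 40-min re-record. Spikes detected at 8x rms noise (300-5000 Hz band-pass). Readout: % change from baseline in per-burst spike-number SD.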

The nature of assay [3]: CCTE_Shafer_MEA_acute_per_network_burst_electrodes_number_mean: CCTE's Neural Acute Assay for Mean Number of Electrodes in a Network Burst, Shafer Lab (AID 2284021).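 Further: curves fitted for decreases only so hits reduce electrodes per burst.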 The method in brief:
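Percent change from baseline in average electrode count per network burst, rat cortical cultures on 48-well MEAs; 40-min recordings each side of exposure, DIV 13 or 15; threshold 8x rms noise; DMSO as negative control.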

Assay [4] in a line: CCTE_Shafer_MEA_acute_network_burst_percentage: CCTE's Neural Acute Assay for Percentage of Network Bursts, Shafer Lab (AID 2284022).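 Further: curves fitted for loss so actives lower network burst percentage.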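 On outcome: rat primary cortical neuron networks on multiwell MEA recorded 40 min.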 The method in brief: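 On DIV 13 or 15, at least three wells of rat cortical neurons per compound are dosed at 0.03-40 uM. Spontaneous firing is detected at 8x rms noise for 40 min before and after dosing at 37 C. The percent change in network-burst spike share is reported.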

Assay [5] can be described thus: CCTE_Shafer_MEA_acute_cross_correlation_area: CCTE's Neural Acute Assay for Area of Cross Correlation, Shafer Lab (AID 2284024).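 Further: area under pooled inter-electrode spike cross-correlation near zero lag as percent change from own baseline; curves fitted for loss of cross-correlation area so actives lower synchrony.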 The essentials:
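Extracellular recordings from cultured rat cortical neurons measure network synchrony as cross-correlation area; each well's post-compound value (0.03-40 uM, 40 min) is compared with its own 40 min baseline to give percent change.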

A short description of assay [6]: CCTE_Shafer_MEA_acute_cross_correlation_HWHM: CCTE's Neural Acute Assay for Cross Correlation at Half Width at Half Maximum, Shafer Lab (AID 2284026).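 Further: percent change per well from pre-dose baseline in spike cross-correlogram half width; hits are a decrease in cross-correlogram half width relative to DMSO.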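 On outcome: spontaneous network firing of rat primary cortical neurons on multiwell microelectrode arrays.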 The method in brief: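 Percent change in cross-correlogram half width at half maximum, narrower meaning more synchrony, was derived per well from paired 40-min recordings before and during exposure to 0.03-40 uM compound in rat cortical cultures at 37 C.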

Assay [7] is described as follows: CCTE_Shafer_MEA_acute_synchrony_index: CCTE's Neural Acute Assay for Synchrony, Shafer Lab (AID 2284027).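 Further: network synchrony index of spontaneous spiking in primary rat cortical neurons on MEAs; fitted for loss of signal so actives lower synchrony relative to DMSO.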 The essentials: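 Rat cortical cultures, DIV 13/15; spikes detected at 8x rms noise, 300-5000 Hz band-pass. Compound 0.03-40 uM, ≥3 wells; 40-min pre- and post-exposure recordings, 37 C. Readout: % change in synchrony index; loss-of-signal fit vs DMSO.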
A short description of assay [8]: ATG_M_19_CIS: Attagene CIS-FACTORIAL HepG2 Assay for M19 Transcription Factor (Internal Marker) (AID 2282939). The note with it: HepG2 Attagene CIS-FACTORIAL M19 internal marker reporter; actives raise or lower the signal. The method in brief: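 HepG2, MRTU transient transfection, 24 h dosing. Total RNA → RT-PCR → 6-FAM primer extension → HpaI digest → CE fluorescence. Bidirectional curve fit, DMSO negative control.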

The target of assay [9] is Hypoxia-inducible factor 1-alpha (Homo sapiens) (UniProt Q16665). Put plainly: ATG_HIF1a_CIS: Attagene CIS-FACTORIAL HepG2 Assay for human Hypoxia Inducible Factor 1 (HIF1A) (AID 2282951). The settings on record: HepG2 Attagene cis-factorial HIF1a reporter transcription; actives raise or lower the signal. The method in brief:
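In this multiplexed cell assay, HepG2 cells bearing transfected cis reporters are dosed for 24 h and reporter mRNA is read by RT-PCR plus capillary electrophoresis; signal increases and decreases are both scored against DMSO.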

The nature of assay [10]: ATG_MRE_CIS: Attagene CIS-FACTORIAL HepG2 Assay for human Metal Responsive Element (MRE) (AID 2282954). The note with it: HepG2 MRE cis-reporter transcription, Attagene multiplex; actives raise or lower the signal. The method in brief: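 RT-PCR/capillary electrophoresis readout of reporter mRNA, 24 h post-dosing, in HepG2 cells transfected with multiplexed cis-regulated reporter constructs. Gain or loss of signal fitted bidirectionally against DMSO baseline.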

A short description of assay [11]: ATG_M_19_TRANS: Attagene TRANS-FACTORIAL HepG2 Assay for M19 Transcription Factor (Internal Marker) (AID 2282974; active means hit-call score of the fitted dose curve at least 0.9, where 1 is the maximum). The settings on record: HepG2 Attagene TRANS-FACTORIAL M19 internal marker reporter. The essentials: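 Measured here: internal-marker reporter transcript from HepG2 cells transfected with MRTUs, harvested at 24 h. cDNA PCR products were 6-FAM labelled by primer extension, cut with HpaI for 2 h at 37 C, and resolved by CE.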

A short description of assay [12]: ATG_GAL4_TRANS: Attagene TRANS-FACTORIAL HepG2 Assay for GAL4 (Internal Marker) (AID 2282976; active means hit-call score of the fitted dose curve at least 0.9, where 1 is the maximum). The settings on record: HepG2 Attagene TRANS GAL4 internal marker reporter. The essentials:
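Liver HepG2 line bearing multiplexed GAL4-UAS reporter constructs; 24 h chemical treatment. Transcripts were quantified as fluorescent fragments on capillary electrophoresis after RT-PCR and HpaI cut, with activity fitted upward from DMSO.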

Assay [13] has as its target Hepatocyte nuclear factor 4-alpha (Homo sapiens) (UniProt P41235). Put plainly: ATG_HNF4a_TRANS: Attagene TRANS-FACTORIAL HepG2 Assay for human Hepatocyte Nuclear Factor 4 alpha (HNF4a) (AID 2282982; active means hit-call score of the fitted dose curve at least 0.9, where 1 is the maximum). The note with it: HepG2 HNF4a transactivation reporter, mRNA readout. The essentials:
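Transient MRTU transfection of HepG2, 24 h dosing. Readout: reporter mRNA via RT-PCR + capillary electrophoresis, fluorescence; activity fit upward relative to DMSO control.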

Assay [14] addresses human Peroxisome Proliferator-activated Receptor delta (PPARd), PPARD (gene 5467) (UniProt Q03181). Put plainly: ATG_PPARd_TRANS: Attagene TRANS-FACTORIAL HepG2 Assay for human Peroxisome Proliferator-activated Receptor delta (PPARd) (AID 2283002; active means hit-call score of the fitted dose curve at least 0.9, where 1 is the maximum). The essentials: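 Fluorescence from capillary electrophoresis of labelled RT-PCR reporter fragments gives the signal; DMSO sets baseline. Cells: HepG2 transiently carrying GAL4-UAS reporter units plus chimeric nuclear receptor-Gal4 proteins, exposed to chemicals for 24 h.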

Assay [15] deals with human Retinoid X Receptor beta (RXRb), RXRB (gene 6257) (UniProt P28702). The assay can be described thus: ATG_RXRb_TRANS: Attagene TRANS-FACTORIAL HepG2 Assay for human Retinoid X Receptor beta (RXRb) (AID 2283013; active means hit-call score of the fitted dose curve at least 0.9, where 1 is the maximum). The essentials: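 Read-out: reporter mRNA induction via RT-PCR plus capillary electrophoresis fluorescence, analysed as signal increase relative to DMSO. Cells were human HepG2, transiently transfected with GAL4-UAS reporter constructs and chimeric receptor-Gal4 fusions, dosed for 24 h.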
human Retinoid X Receptor beta (RXRb), RXRB (gene 6257), sequence (P28702 whole entry, looked up, the tested form may be a part): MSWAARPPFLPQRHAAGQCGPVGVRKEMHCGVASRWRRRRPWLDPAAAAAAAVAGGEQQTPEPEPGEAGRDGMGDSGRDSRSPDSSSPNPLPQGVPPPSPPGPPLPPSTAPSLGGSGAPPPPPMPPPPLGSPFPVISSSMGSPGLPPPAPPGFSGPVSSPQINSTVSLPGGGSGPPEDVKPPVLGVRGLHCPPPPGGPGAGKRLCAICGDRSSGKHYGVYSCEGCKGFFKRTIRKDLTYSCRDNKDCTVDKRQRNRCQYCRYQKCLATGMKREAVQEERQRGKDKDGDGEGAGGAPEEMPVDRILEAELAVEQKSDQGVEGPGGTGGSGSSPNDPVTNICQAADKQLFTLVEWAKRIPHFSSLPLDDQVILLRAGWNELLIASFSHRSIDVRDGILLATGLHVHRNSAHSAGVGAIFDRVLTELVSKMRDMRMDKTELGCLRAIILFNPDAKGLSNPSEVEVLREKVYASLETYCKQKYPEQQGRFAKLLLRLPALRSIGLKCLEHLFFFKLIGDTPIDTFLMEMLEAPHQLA

Assay [16] concerns the target human Thyroid Receptor alpha (THRa1), THRA (gene 7067) (UniProt P10827). The assay can be described thus: ATG_THRa1_TRANS: Attagene TRANS-FACTORIAL HepG2 Assay for human Thyroid Receptor alpha (THRa1) (AID 2283014; active means hit-call score of the fitted dose curve at least 0.9, where 1 is the maximum). The method in brief: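 Measured here is mRNA from a GAL4-UAS reporter in transfected HepG2 cells carrying a Gal4-fused receptor, 24 h post-dose. DMSO served as negative control and baseline.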

Assay [17] can be described thus: ATG_PBREM_CIS: Attagene CIS-FACTORIAL HepG2 Assay for human Phenobarbital-responsive Enhancer Module (PBREM) (AID 2282955). The note with it: HepG2 PBREM cis-reporter, Attagene multiplexed transcription; actives raise or lower the signal. The essentials: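 After a 24 h incubation with test chemical, transfected HepG2 cells yield total RNA; reporter-specific RT-PCR products are fluorescently labelled, HpaI-digested and resolved by capillary electrophoresis against ROX size standards.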

Assay [18] deals with human RAR-related Orphan Receptor beta (RORb), RORB (gene 6096) (UniProt Q92753). Put plainly: ATG_RORb_TRANS: Attagene TRANS-FACTORIAL HepG2 Assay for human RAR-related Orphan Receptor beta (RORb) (AID 2283010; active means hit-call score of the fitted dose curve at least 0.9, where 1 is the maximum). The method in brief: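 HepG2, transient MRTU transfection (GAL4-UAS reporters, exogenous NR-Gal4 chimeras); 24 h compound exposure; total RNA → RT-PCR → 6-FAM primer extension → HpaI digest → CE fluorescence. Positive direction vs DMSO baseline.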
human RAR-related Orphan Receptor beta (RORb), RORB (gene 6096), sequence (Q92753 whole entry, looked up, the tested form may be a part): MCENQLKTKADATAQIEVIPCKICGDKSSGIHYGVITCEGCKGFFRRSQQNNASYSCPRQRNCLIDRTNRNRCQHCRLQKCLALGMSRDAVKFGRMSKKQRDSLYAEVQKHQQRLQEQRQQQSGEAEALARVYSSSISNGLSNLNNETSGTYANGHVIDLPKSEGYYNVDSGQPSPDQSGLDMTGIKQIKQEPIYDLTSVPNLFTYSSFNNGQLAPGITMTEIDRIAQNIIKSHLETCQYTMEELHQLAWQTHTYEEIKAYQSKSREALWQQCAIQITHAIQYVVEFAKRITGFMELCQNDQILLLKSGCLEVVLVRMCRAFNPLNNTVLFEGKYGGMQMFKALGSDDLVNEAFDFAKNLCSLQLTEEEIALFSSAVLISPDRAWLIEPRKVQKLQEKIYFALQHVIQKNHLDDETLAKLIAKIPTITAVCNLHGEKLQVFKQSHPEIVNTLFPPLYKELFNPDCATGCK

A short description of assay [19]: ACEA_ER_AUC_viability: ACEA Biosciences xCELLigence Real-Time Cell Analysis on Estrogen Receptor Agonism for Viability (AID 2283782; active means hit-call score of the fitted dose curve at least 0.9, where 1 is the maximum;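 further: hit means loss of impedance signal meaning reduced cell growth or viability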). The essentials:
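Read-out: real-time electrical impedance (RT-CES) area under curve, loss of signal taken as reduced viability, normalized to DMSO baseline. T-47D cells, charcoal-stripped serum medium, compounds up to 100 uM final, continuous exposure, 80 h.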

Assay [20] has as its target human Vitamin D Receptor (VDR), VDR (gene 7421) (UniProt P11473). The assay can be described thus: ATG_VDR_TRANS: Attagene TRANS-FACTORIAL HepG2 Assay for human Vitamin D Receptor (VDR) (AID 2283022; active means hit-call score of the fitted dose curve at least 0.9, where 1 is the maximum). The method in brief:
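Multiplexed TRANS reporter in HepG2; 24 h treatment; reporter mRNA by RT-PCR plus capillary electrophoresis; upregulation scored relative to DMSO.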

The structures appear in SMILES notation. Results filed as inconclusive are left out. Calls of active or inactive are those of the source. How the source made its calls, unless noted: active means hit-call score of the fitted dose curve at least 0.9, where 1 is the maximum; inactive means score below 0.9.

Usually AC50 stands for the concentration giving half of the maximal activity seen.

Hypoxia-inducible factor 1-alpha (Homo sapiens), sequence (Q16665 whole entry, looked up): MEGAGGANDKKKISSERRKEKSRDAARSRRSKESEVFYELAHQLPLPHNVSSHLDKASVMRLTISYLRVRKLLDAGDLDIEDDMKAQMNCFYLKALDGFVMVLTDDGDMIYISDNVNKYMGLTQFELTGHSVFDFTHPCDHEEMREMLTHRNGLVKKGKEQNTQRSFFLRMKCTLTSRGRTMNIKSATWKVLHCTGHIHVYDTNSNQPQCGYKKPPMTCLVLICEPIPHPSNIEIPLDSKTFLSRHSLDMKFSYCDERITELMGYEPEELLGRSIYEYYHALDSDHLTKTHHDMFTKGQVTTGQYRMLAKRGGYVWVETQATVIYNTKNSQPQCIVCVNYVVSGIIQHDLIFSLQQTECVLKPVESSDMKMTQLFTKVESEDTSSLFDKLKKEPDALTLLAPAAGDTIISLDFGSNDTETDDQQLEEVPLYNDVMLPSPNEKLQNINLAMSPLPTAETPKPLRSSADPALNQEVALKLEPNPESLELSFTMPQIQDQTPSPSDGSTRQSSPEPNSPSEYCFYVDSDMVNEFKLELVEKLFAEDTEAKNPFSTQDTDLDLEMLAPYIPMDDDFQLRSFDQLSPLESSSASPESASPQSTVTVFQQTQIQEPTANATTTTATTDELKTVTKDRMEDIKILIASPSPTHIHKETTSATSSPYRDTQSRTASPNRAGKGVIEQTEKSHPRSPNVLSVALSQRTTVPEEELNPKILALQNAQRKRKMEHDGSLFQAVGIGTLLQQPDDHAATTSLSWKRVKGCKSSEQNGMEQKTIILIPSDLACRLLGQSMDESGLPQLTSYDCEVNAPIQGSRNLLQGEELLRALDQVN
human Peroxisome Proliferator-activated Receptor delta (PPARd), PPARD (gene 5467), sequence (Q03181 whole entry, looked up, the tested form may be a part): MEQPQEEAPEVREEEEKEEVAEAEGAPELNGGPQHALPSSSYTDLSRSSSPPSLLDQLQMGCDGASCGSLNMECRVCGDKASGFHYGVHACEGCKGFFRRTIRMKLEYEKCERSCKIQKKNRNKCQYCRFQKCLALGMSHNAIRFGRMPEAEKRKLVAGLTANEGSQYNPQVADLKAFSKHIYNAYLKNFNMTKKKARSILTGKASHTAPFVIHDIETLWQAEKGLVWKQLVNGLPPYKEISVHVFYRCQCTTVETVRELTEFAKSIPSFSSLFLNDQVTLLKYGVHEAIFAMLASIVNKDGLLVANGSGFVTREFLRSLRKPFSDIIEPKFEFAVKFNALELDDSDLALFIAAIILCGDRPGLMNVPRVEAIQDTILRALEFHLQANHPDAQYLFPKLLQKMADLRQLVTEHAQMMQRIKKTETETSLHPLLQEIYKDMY
Hepatocyte nuclear factor 4-alpha (Homo sapiens), sequence (P41235 whole entry, looked up): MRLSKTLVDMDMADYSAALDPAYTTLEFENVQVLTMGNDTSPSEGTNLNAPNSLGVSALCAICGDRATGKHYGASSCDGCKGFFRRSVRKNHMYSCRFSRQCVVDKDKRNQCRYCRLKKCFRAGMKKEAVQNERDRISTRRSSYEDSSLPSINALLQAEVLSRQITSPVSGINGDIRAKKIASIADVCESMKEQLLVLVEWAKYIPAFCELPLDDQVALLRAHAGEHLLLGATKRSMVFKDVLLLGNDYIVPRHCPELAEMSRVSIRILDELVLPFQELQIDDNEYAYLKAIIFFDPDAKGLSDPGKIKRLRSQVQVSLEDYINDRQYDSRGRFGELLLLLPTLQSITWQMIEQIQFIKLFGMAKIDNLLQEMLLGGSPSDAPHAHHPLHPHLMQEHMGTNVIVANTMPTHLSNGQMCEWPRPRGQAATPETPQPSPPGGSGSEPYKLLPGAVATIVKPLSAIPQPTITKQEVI
human Thyroid Receptor alpha (THRa1), THRA (gene 7067), sequence (P10827 whole entry, looked up, the tested form may be a part): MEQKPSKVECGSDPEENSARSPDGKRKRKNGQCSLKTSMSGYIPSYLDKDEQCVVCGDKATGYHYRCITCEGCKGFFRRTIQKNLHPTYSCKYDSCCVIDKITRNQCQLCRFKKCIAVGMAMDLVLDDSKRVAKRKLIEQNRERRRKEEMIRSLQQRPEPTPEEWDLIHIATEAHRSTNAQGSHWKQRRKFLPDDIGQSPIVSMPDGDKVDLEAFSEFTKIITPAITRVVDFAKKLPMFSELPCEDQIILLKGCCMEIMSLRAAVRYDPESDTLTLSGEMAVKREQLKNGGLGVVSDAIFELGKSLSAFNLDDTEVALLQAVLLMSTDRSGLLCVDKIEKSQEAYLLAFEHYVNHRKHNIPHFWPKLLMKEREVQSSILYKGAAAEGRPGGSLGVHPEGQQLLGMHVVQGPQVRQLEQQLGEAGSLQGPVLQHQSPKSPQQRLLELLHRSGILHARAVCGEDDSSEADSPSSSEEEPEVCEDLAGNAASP
human Vitamin D Receptor (VDR), VDR (gene 7421), sequence (P11473 whole entry, looked up): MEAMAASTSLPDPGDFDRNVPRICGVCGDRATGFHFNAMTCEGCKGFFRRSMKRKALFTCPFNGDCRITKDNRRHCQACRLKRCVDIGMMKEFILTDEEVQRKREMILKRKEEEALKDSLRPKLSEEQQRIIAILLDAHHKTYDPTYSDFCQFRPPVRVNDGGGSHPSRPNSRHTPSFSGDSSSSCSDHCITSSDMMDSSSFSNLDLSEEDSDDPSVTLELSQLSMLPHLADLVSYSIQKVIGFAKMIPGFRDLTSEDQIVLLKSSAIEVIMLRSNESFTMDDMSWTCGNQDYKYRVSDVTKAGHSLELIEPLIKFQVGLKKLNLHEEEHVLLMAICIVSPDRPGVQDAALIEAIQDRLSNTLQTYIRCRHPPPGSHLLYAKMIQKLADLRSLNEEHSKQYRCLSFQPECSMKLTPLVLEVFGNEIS

`COc1cc(CNC(=O)CCCC/C=C/C(C)C)ccc1O`: the outcome in assay [1], in assay [2], in assay [3], in assay [4] and in assay [5] was inactive. For the same compound, the AC50 is 5.46 µM (active) in [6] and 5.59 µM (active) in assay [7].
As for `CN(C)N=Nc1ccccc1`, the outcome in assay [8], in assay [9], in assay [10], in assay [11], in assay [12] and in assay [13] was inactive. The compound was called inactive in assay [14], in [15] and in assay [16].
Turning to `COc1ccc2ccccc2c1`, the compound was called inactive in [8], in assay [10], in [11], in [12], in [15] and in assay [16].
In the case of `CCO[Si](CCCN)(OCC)OCC`, the result in [9], in assay [10], in assay [17], in assay [11], in assay [12] and in assay [13] was inactive. The compound was classed as inactive in assay [14], in assay [18] and in assay [19].
On to `CCCc1c(OCCCCc2nn[nH]n2)ccc(C(C)=O)c1O`, for which the result in [17], in assay [13], in assay [14], in [16] and in assay [20] was inactive. Moreover, the AC50 in [15] is 20.4 µM (active).
Turning to `O=C(C1CCCCC1)N1CC(=O)N2CCc3ccccc3C2C1` (stereo not drawn), the outcome in assay [8], in assay [10], in assay [17], in assay [15] and in assay [20] was inactive.
Consider `CC[N+](CC)(CC(=O)Nc1c(C)cccc1C)Cc1ccccc1`, for which the result in assay [8], in [9], in assay [11], in assay [12], in assay [13] and in assay [18] was inactive. For the same compound, the result in assay [19] was inactive.
For the compound `O=C(O)/C=C\C(=O)O`, the outcome in assay [9], in [10], in assay [17], in assay [11], in assay [12] and in assay [13] was inactive. For the same compound, the compound was called inactive in [14], in assay [18] and in assay [16].
For `COc1ccc(C(=O)c2ccccc2O)c(O)c1`, the outcome in assay [1], in assay [2], in assay [3], in assay [6] and in [7] was inactive. The AC50 in assay [4] is 0.003 µM (active); in [5] it was 0.0203 µM (active).
For `CC[N+](CC)(CC(=O)Nc1c(C)cccc1C)Cc1ccccc1` (tested in a mixture with another compound), the result in assay [8], in assay [10], in [12], in assay [13], in [18] and in assay [1] was inactive. Also, the outcome in assay [2], in assay [3], in assay [4], in assay [5] and in assay [7] was inactive. The AC50 in assay [6] is 1.05 µM (active).
Consider `C1CN(CCOCCN2CCOCC2)CCO1`, for which the compound was classed as inactive in assay [1], in [2], in assay [3], in [4], in assay [5] and in assay [7]. Further, the AC50 in assay [6] is 0.003 µM (active).
Regarding `COc1ccc(COC=O)cc1`, the call in assay [19] was inactive.
With `CNCCC(Oc1ccc(C(F)(F)F)cc1)c1ccccc1` (stereo not drawn), the outcome in [1], in [2], in assay [3], in assay [4] and in assay [5] was inactive. Besides, the AC50 was 7.68 µM (active) in assay [6] and 6.04 µM (active) in assay [7].
For the compound `CC(COc1ccccc1)N(CCCl)Cc1ccccc1` (stereo not drawn), the AC50 in assay [19] was 88.7 µM (active).
